From paper PMC11024108

target: Septin-5 (UniProt Q9Z2Q6); assay: cross-link between two proteins; cross-linking mass spectrometry
Sequence (Q9Z2Q6 whole entry): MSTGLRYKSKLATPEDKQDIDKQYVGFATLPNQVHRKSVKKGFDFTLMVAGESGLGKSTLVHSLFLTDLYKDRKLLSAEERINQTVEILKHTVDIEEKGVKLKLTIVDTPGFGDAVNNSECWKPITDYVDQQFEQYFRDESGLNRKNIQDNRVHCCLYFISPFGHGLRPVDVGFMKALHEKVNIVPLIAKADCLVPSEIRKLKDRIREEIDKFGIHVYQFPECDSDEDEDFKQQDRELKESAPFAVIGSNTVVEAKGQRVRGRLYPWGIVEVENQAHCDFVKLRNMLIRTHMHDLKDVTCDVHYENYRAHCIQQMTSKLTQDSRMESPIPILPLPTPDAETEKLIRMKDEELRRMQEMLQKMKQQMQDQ

Listed as a hit, yes:
Septin-4, P28661
Septin-8, Q8CHH9
Septin-6, Q9R1T4
Septin-11, Q8C1B7
